The values below come from PubChem BioAssay.

Inconclusive results are not listed. For part of these data: Measured potencies and affinities stand elsewhere. Activity calls are given as the source filed them.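 Rule for the calls, unless noted: active = fitted half-maximal concentration within 10 nM to 100 µM, steepness 0.5 to 2, significant signal drop, low assay interference; inactive = the rest.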

Assay [1] concerns the target Cell division control protein 42 homolog (Homo sapiens) (UniProt P60953). Nature of the assay: activated mutant Cdc42 GTP-binding inhibitors, dose response, biochemical, multiplex bead flow cytometry, Bodipy-FL-GTP (AID 1333;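 active = fitted half-maximal concentration within the tested dose range, moderate curve steepness, a statistically real signal drop, and little compound fluorescence or tag-binding interference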). (In general: A flow cytometer gives signals particle by particle.)
The target is the same in assay [2]. Nature of the assay: wildtype Cdc42 GTP-binding inhibitors, dose response, biochemical, multiplex bead flow cytometry, Bodipy-FL-GTP (AID 1334;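 active = fitted half-maximal concentration within the tested range, moderate curve steepness, significant signal drop, and little compound fluorescence or bead-linkage interference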). The conditions noted are these: bead-based flow cytometry, Bodipy-FL-GTP binding to GST-Cdc42; at 100 µM (top of the series) unless noted.
The target in assay [3] is GTPase HRas (Homo sapiens) (UniProt P01112). As to the kind of experiment: inhibitors of GTP binding to wildtype Ras, dose response, biochemical, multiplex bead flow cytometry (AID 1335). The conditions noted are these: bead-based flow cytometry, Bodipy-GTP binding to GST-Ras; at 100 µM (top of the series) unless noted.
Sequence of GTPase HRas (Homo sapiens) (P01112 whole entry, looked up): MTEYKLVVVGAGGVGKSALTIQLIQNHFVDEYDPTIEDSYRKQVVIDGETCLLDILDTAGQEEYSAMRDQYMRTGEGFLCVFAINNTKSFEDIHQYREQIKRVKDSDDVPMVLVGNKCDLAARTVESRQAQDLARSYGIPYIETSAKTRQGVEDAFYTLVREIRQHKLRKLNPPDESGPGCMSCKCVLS
Assay [4] relates to Ras-related protein Rab-7a (dog), GTP binding. As to the kind of experiment: Rab7 GTP binding inhibitors, potency, dose response, biochemical, wildtype, multiplex bead flow cytometry (AID 1336; call rule not given here).
Assay [5] addresses Ras-related C3 botulinum toxin substrate 1 (Homo sapiens) (UniProt P63000). As to the kind of experiment: wildtype Rac1 GTP binding inhibitors, dose response, biochemical, multiplex bead flow cytometry (AID 1340;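 active = dose curve with midpoint inside tested range, moderate steepness, plateau gap beyond fit error, low compound glow and bead-link interference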). The conditions noted are these: GST-Rac1 beads, Bodipy-FL-GTP binding; at 100 µM (top of the series) unless noted.
Assay [6] has as its target GTPase HRas (Homo sapiens) (UniProt P01112). As to the kind of experiment: activated Ras mutant GTP binding inhibitors, dose response, biochemical, multiplex bead flow cytometry (AID 1341;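 active = dose-response curve with midpoint inside the tested range, moderate steepness, significant amplitude and little compound fluorescence or bead-attachment interference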;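 note: GST-tagged constitutively activated Ras mutant immobilized on beads and multiplexed with other GTPases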).
Assay [7] is described as follows: yeast TOR pathway RPL19A-GFP modulators, primary screen, cell-based, S. cerevisiae, multiplex flow cytometry (AID 1862; in the data active = percent of DMSO control GFP below about 86%;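 note: lower values mimic rapamycin by blocking the RPL19A rise seen in DMSO cells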). The conditions noted are these: S. cerevisiae RPL19A-GFP strain, flow cytometry fluorescence, 3 h; at 10 µM; stronger effect = lower value.
Assay [8] in a line: modulators of MEP2-GFP levels in yeast, primary screen, S. cerevisiae, multiplex flow cytometry (AID 1867;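 active = GFP response, as percent of the DMSO control, above the screen-wide mean plus 3 SD, about 139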;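 note: median GFP channel fluorescence of barcode-gated MEP2-GFP cells measured by flow cytometry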). The conditions noted are these: S. cerevisiae MEP2-GFP strain, 3 h, at 10 µM, stronger effect = higher value, 100% means same as DMSO wells.
A short description of assay [9]: modulators of CIT2-GFP expression in yeast, primary screen, S. cerevisiae, GFP fusion, multiplex flow cytometry (AID 1870;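 active = percent response above a set limit, the screen-wide mean plus 3 SD, cut at about 130% in these data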;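 note: barcoded CIT2-GFP strain pooled with four other GFP strains with rapamycin as positive control; median GFP fluorescence per well over plate mean of DMSO wells so 100% = DMSO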). The conditions noted are these: 3 h, at 10 µM, stronger effect = higher value.
Assay [10] is described as follows: modulators of LAP4-GFP expression in yeast, primary screen, S. cerevisiae, multiplex flow cytometry (AID 1873;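 active = GFP signal, as percent of the solvent control, above the screen mean plus 3 SD, about 149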). The conditions noted are these: 3 h, at 10 µM, stronger effect = higher value.
Assay [11] is described as follows: modulators of AGP1-GFP expression in yeast TOR pathway, primary screen, cell-based, multiplex flow cytometry, S. cerevisiae (AID 1887;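 active = GFP signal above the screen-wide mean plus 3 SD, that is over about 124.5% of the solvent control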;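 note: AGP1-GFP fusion strain of S. cerevisiae within a five-strain barcoded multiplex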). The conditions noted are these: 3 h, at 10 µM, stronger effect = higher value.
The nature of assay [12]: inhibitors of CD8+ T cell-vesicle binding, pilot screen, LFA-1/ICAM-1 modulator project, MLPCN validation set, flow cytometry (AID 2523;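 active = response below a set limit, under 55% cells CD8-positive and vesicle-bound, and CD8 cells' 90th-percentile brightness under 279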;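 for vesicle binding response: mean PE anti-B7-1 fluorescence of CD8+ cells relative to row control; 100% = QL9-loaded vesicles with DMSO vehicle in the same plate row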). The conditions noted are these: 2C mouse CD8+ T cells, at 7 µM, stronger effect = lower value; double positive events: measured here: CD8+/vesicle+ event percentage.
The target of assay [13] is Integrin beta-1 (Homo sapiens) + Integrin alpha-4 (Homo sapiens) (UniProt P13612+P05556). Nature of the assay: inhibition of HUTS-21 binding to VLA-4, pilot screen, VLA-4 allosteric modulator project, U937 cells, HUTS-21 mAb, flow cytometry, validation set (AID 2674;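 active = inhibition above 50%, about 3 SD of the validation set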;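 note: antibody binding induced by the VLA-4 ligand LDV present at three times its Kd; 0% = LDV ligand with antibody and no compound and 100% = antibody without LDV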). The conditions noted are these: HUTS-21 LIBS mAb binding, at 6.7 µM, stronger effect = higher value, binding induced by LDV ligand.
Sequence of Integrin beta-1 (Homo sapiens) + Integrin alpha-4 (Homo sapiens) (P05556 whole entry, looked up): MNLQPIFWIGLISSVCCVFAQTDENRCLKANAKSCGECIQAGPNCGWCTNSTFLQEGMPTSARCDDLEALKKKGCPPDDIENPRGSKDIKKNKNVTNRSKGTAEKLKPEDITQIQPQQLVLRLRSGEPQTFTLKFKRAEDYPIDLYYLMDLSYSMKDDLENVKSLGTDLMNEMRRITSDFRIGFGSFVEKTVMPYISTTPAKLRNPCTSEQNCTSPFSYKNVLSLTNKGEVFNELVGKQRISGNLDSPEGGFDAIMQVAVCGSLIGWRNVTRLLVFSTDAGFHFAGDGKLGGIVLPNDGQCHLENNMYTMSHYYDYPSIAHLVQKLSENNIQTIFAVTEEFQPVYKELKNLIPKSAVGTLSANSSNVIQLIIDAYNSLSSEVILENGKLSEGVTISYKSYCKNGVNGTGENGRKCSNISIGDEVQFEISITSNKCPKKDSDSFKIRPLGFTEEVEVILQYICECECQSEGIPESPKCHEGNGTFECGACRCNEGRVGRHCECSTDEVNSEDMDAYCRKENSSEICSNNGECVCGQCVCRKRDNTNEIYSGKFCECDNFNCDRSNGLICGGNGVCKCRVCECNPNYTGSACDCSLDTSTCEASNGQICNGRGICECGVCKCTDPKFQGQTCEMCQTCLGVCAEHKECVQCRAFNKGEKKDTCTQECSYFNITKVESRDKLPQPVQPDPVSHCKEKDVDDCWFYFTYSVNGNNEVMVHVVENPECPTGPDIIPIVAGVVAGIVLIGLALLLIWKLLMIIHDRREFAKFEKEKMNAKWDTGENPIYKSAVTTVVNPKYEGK
Sequence of Integrin beta-1 (Homo sapiens) + Integrin alpha-4 (Homo sapiens) (P13612 whole entry, looked up): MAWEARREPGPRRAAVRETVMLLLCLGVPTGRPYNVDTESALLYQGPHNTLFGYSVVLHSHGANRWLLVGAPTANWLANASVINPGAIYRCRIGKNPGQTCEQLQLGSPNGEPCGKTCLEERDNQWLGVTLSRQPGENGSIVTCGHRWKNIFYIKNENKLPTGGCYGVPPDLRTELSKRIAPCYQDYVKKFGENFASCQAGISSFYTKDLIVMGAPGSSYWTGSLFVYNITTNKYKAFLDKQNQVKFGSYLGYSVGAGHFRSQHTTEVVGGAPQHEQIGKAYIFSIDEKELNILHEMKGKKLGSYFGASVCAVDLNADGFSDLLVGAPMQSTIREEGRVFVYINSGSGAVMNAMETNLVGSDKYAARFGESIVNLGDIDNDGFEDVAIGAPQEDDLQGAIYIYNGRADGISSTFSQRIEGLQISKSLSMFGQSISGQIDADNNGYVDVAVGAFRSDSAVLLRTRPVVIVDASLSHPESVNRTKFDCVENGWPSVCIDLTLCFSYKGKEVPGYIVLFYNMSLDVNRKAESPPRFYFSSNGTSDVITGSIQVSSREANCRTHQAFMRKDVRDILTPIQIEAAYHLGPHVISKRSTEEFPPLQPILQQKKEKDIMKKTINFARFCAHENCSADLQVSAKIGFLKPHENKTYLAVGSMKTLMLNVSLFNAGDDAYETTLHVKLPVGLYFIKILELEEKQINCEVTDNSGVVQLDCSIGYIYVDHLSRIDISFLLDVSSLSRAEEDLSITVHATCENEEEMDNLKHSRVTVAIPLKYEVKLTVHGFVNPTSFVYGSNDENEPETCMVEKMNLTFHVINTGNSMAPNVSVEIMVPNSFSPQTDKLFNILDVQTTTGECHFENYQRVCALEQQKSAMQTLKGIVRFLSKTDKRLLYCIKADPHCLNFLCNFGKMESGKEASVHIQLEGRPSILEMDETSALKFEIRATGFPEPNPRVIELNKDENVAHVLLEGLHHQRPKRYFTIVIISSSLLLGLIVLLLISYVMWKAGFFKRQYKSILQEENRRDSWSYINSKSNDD

A short description of assay [14]: superoxide lowering in aged yeast cells, pilot screen, validation compound set (AID 2706;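 active = superoxide response below 65% of plate, a cut near 3 SD across the whole screen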;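 note: yeast exposed to compound for one week at 30 degrees C before staining; 100% = mean of all compound wells on the same plate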). The conditions noted are these: S. cerevisiae aging, superoxide DHE fluorescence; at 10 µM; stronger effect = lower value.
Assay [15] has as its target Beta-adrenergic receptor kinase 1 (Homo sapiens) (UniProt P25098). Nature of the assay: GRK2 binders displacing RNA aptamer, biochemical, validation, human GRK2, bead flow cytometry (AID 488806;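 active = aptamer binding inhibition above 30%, about 3 SD of noise from non-fluorescent compounds; inactive = inhibition at or below 30%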). The conditions noted are these: bead-bound GRK2, FAM-aptamer displacement, at 10 µM, stronger effect = higher value.
Assay [16] addresses Beta-2 adrenergic receptor (Homo sapiens) (UniProt P07550). Nature of the assay: beta2AR agonists driving receptor internalization, pilot screen, cell-based, FAP fluorogen, flow cytometry, validation set (AID 504459;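 active = percent response above 42, roughly 3 SD of non-fluorescent test compounds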;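 note: agonist-driven loss of surface beta2AR via internalization measured by FAP dye flow cytometry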). The conditions noted are these: Am2.2-beta2AR cells, FAP surface receptor flow cytometry; at 10 µM; stronger effect = higher value.
Assay [17] addresses AP-2 complex subunit beta (Homo sapiens) (UniProt P63010). As to the kind of experiment: inhibitors of arrestin peptide binding to AP2, pilot screen, biochemical, validation set, GST-AP2 beads, flow cytometry (AID 504541;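 active = inhibition above 54%, about 3 SD of non-fluorescent compounds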;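 note: AP2 carries R879A mutation and is captured from E. coli lysate; bead-bound FITC arrestin peptide fluorescence measuring arrestin peptide binding to AP2; 0% = DMSO wells and 100% = excess unlabeled arrestin peptide control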). The conditions noted are these: FITC arrestin peptide, at 10 µM, stronger effect = higher value, AP2 beta2 appendage fragment, R879A mutant.
The nature of assay [18]: yeast V-ATPase proton transport modulators, S. cerevisiae, pHLuorin, HTS validation (AID 504600; in the data active = response above about 15%;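 note: plate controls were DMSO for no effect and reference compound for full effect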). The conditions noted are these: S. cerevisiae pHLuorin cytosolic pH, at 10 µM, stronger effect = higher value.
Assay [19] has as its system anti-desmoglein-3 scFv antibody binding to human DSG3. Nature of the assay: inhibitors of anti-DSG3 scFv binding to DSG3, pilot screen, biochemical, validation compound set, bead-based, flow cytometry (AID 588368;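 active = binding below the plate cutoff, the plate median minus 3 SD, with a reading above zero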;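 note: signal is the median channel fluorescence of bead-bound GFP antibody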). The conditions noted are these: Protein G beads, DSG3-Fc, scFv-GFP binding, at 10 µM, stronger effect = lower value.
Assay [20] in a line: inhibitors of fungal efflux pumps CDR1, CDR2, MDR1, pilot screen, validation compound set, multiplex, phenotypic (AID 588506;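 active = efflux inhibition above 0.42, the validation set average plus 4 SD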;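 note: Nile Red retained in cells so higher fluorescence means more efflux inhibition; 0 = negative control wells and 1 = enniatin B 25 µM full block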). The conditions noted are these: S. cerevisiae pump-expressing triplex, Nile Red efflux flow cytometry; at 10 µM; stronger effect = higher value; the pumps come from Candida albicans.
Assay [21] addresses ATP-binding cassette sub-family B member 6 (Homo sapiens) (UniProt Q9NP58). Nature of the assay: ABCB6 transporter inhibitors, pilot screen, K562-ABCB6 cells, flow cytometry, validation set (AID 588550;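 active = inhibition above the screen-wide mean plus 3 SD, about 51%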;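 note: 0% = DMSO wells and 100% = benzethonium chloride 70 µM positive control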). The conditions noted are these: K562-ABCB6 porphyrin accumulation, 1 h, at 10 µM, stronger effect = higher value.
The nature of assay [22]: promoters of myeloid differentiation in arrested cells, primary screen, cell-based, GFP/MAC1 double positive, flow cytometry, validation set (AID 588685;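 active = differentiation response of at least 50%, scaled between solvent and reference control, from cells with both markers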;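 note: compound exposure lasts four days before antibody staining and flow analysis; 0% = DMSO wells and 100% = 5 µM fulvestrant positive control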). The conditions noted are these: ER-HoxA9 marrow cells, stronger effect = higher value, normalized: vehicle 0, fulvestrant 100.
Assay [23] in a line: RPL19A-GFP modulators, yeast TOR pathway, confirmation, cell-based, S. cerevisiae, flow cytometry, cherry picks, mother/daughter gates (AID 2270;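 active = GFP response below 50% of the DMSO control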). The conditions noted are these: S. cerevisiae RPL19A-GFP strain, 3 h, at 10 µM, stronger effect = lower value, 100 = same GFP as DMSO wells.
Assay [24] in a line: LAP4-GFP expression modulators in yeast, confirmation, cell-based, cherry picks, flow cytometry, mother/daughter gates (AID 2271;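 active = GFP response above 150% of the DMSO control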;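 note: ratio of sample to DMSO plate mean so 100% equals DMSO level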). The conditions noted are these: S. cerevisiae LAP4-GFP strain, 3 h, at 10 µM, stronger effect = higher value, 100 means same as DMSO control.
The nature of assay [25]: modulators of MEP2-GFP levels in yeast, confirmation, S. cerevisiae, flow cytometry GFP, cherry picks (AID 2272;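 active = GFP response above 150% of the DMSO control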;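 note: ratio of well signal to plate DMSO mean so 100% equals DMSO level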). The conditions noted are these: S. cerevisiae MEP2-GFP strain, 3 h, at 10 µM, stronger effect = higher value.
A short description of assay [26]: AGP1-GFP expression modulators, hit retest, confirmation, cell-based, flow cytometry, S. cerevisiae, cherry picks (AID 2273;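 active = GFP response above 150% of the DMSO level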;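 note: median GFP channel fluorescence over the whole cell population gate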). The conditions noted are these: S. cerevisiae AGP1-GFP strain, 3 h, at 10 µM.
Assay [27] can be described thus: modulators of CIT2-GFP expression in yeast, confirmation, S. cerevisiae, GFP fusion, cherry picks, mother/daughter gates (AID 2274;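 active = GFP response above 150% of the DMSO level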). The conditions noted are these: S. cerevisiae CIT2-GFP strain, flow cytometry, 3 h, at 10 µM, stronger effect = higher value.
[28] abbreviates: measured here: daughter cell gate.
The mark [29] stands for this setting: measured here: mother cell gate.
Where [30] appears, read: measured here: daughter cell gate response.
Setting [31] is: measured here: mother cell gate response.

Sequence of Cell division control protein 42 homolog (Homo sapiens) (P60953 whole entry, looked up): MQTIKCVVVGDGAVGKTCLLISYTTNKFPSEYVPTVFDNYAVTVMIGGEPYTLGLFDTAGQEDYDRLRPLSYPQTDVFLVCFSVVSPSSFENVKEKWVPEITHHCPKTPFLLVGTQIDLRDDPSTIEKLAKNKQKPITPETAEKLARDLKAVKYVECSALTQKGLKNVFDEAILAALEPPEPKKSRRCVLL
Sequence of AP-2 complex subunit beta (Homo sapiens) (P63010 whole entry, looked up, the tested form may be a part, one chain of several): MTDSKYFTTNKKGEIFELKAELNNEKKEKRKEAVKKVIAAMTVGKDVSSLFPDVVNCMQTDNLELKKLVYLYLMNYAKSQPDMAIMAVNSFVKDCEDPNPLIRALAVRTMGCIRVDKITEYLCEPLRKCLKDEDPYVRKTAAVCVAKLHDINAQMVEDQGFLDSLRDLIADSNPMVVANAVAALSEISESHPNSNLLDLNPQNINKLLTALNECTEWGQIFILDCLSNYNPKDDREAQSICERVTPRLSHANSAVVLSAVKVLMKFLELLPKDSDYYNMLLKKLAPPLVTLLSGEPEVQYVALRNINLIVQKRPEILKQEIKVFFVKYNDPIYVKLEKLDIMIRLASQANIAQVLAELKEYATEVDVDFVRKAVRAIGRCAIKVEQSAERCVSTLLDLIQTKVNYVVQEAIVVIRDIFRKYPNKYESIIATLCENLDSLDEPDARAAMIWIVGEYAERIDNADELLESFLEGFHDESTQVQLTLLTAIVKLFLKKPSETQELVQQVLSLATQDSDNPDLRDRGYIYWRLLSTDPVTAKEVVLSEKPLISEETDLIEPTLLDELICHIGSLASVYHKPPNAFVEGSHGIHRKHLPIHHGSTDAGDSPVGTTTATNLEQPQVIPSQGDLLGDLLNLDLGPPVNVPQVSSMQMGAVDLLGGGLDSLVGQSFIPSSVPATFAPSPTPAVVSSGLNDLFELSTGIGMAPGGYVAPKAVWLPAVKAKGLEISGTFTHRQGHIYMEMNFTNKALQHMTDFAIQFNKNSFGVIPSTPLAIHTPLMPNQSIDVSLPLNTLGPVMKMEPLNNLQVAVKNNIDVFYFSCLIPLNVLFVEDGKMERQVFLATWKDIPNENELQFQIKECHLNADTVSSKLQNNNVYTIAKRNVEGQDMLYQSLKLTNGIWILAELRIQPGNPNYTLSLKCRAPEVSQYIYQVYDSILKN
Sequence of Beta-2 adrenergic receptor (Homo sapiens) (P07550 whole entry, looked up): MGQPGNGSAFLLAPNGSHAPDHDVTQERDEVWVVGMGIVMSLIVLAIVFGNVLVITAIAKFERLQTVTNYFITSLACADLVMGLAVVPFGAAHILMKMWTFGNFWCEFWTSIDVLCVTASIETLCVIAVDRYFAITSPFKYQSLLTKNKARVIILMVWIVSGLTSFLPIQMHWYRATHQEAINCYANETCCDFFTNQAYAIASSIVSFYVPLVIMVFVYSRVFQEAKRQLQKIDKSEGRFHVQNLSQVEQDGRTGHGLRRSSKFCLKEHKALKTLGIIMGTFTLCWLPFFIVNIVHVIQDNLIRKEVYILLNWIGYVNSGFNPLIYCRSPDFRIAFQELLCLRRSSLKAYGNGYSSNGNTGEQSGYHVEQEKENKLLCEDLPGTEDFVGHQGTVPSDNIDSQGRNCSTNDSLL
Sequence of ATP-binding cassette sub-family B member 6 (Homo sapiens) (Q9NP58 whole entry, looked up): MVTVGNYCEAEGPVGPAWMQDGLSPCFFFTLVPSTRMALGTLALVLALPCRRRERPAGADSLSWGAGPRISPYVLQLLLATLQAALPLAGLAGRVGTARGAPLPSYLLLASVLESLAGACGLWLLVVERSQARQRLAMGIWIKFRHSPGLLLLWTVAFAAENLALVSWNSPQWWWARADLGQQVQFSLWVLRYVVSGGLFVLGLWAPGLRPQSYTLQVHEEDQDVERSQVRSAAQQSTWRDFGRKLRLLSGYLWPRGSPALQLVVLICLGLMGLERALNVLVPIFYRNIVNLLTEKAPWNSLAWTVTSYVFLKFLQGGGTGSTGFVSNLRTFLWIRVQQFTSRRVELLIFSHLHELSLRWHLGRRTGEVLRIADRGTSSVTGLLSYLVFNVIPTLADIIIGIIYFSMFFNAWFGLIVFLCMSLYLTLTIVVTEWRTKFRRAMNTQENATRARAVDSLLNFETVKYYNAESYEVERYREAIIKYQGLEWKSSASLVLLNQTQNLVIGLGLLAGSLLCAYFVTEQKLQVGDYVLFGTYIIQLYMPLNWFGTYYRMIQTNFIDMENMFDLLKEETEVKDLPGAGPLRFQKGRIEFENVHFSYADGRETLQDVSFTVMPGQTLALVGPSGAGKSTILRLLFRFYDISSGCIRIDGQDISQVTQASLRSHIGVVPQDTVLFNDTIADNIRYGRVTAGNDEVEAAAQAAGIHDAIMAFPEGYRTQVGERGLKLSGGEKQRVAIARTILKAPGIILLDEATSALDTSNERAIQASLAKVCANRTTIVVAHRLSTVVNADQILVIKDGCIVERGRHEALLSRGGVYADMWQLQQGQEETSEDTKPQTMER

As for `COc1cc2c(cc1OC)-c1cc(NC3CCCCCC3)nc(=O)n1CC2`, the outcome in assay [1], in [4] and in [6] was inactive. Moreover, the fluorescence, percent of control (lower = inhibition) in assay [2] came to 34.3%. For the same molecule, the GTP binding, percent of control in assay [3] was determined as 69.8%. This molecule also came in with a GTP binding signal, raw median fluorescence (lower = inhibition) (MCF (arbitrary fluorescence units)) in assay [5] of 145. Besides, the percent of DMSO control GFP in assay [7] is 100% (inactive). Also, the results for the GFP response vs DMSO in assay [8] and in [10] were 100% (inactive) and 94.7% (inactive), respectively. In addition, the percent response of DMSO control in assay [9] is 109% (inactive). Moreover, in assay [11], the GFP response, % of DMSO was 95.9% (inactive). In [12], the double positive events was 62.4%. In addition, the vesicle binding response in assay [12] was 601% (inactive). The inhibition was -22.2% (inactive) in assay [13], 17% (inactive) in assay [17] and -6% (inactive) in assay [21]. The superoxide response (% of plate) in [14] was 98.3% (inactive). In addition, the aptamer binding inhibition in assay [15] is 0% (inactive). For the same molecule, the response is -1.14% (inactive) in assay [16] and -1.05% (inactive) in assay [18]. For the same molecule, the binding (% of control) in [19] was 107% (inactive). Moreover, the efflux inhibition (fraction of control) in [20] was 0.21 (inactive). The differentiation response in [22] is 7.09% (inactive).
With `O=C(Nc1nc(-c2cccs2)cs1)c1cc2ccccc2oc1=O`, the outcome in [1], in [4] and in assay [6] was inactive. The fluorescence, percent of control (lower = inhibition) in assay [2] is 51.8%. This molecule displayed a GTP binding, percent of control in assay [3] of 130%. The GTP binding signal, raw median fluorescence (lower = inhibition) (MCF (arbitrary fluorescence units)) in [5] stood at 141.
Take `COc1cccc2sc(Nc3nc(-c4ccccn4)cs3)nc12`: the outcome in [1], in assay [4] and in [6] was inactive. In [2], this molecule gave a fluorescence, percent of control (lower = inhibition) of 34.8%. In assay [3], this molecule had a GTP binding, percent of control of 80.4%. For the same molecule, in [5], the GTP binding signal, raw median fluorescence (lower = inhibition) (MCF (arbitrary fluorescence units)) is 194. Moreover, the GFP response vs DMSO in assay [23] is 107% (inactive); in [23] (setting [28]), 99.5%; in [23] (setting [29]), 96.6%; in assay [25] it was 124% (inactive). The GFP response relative to DMSO in [24] is 254% (active); in assay [24] (setting [30]), 201%; in assay [24] (setting [31]) it was 240%. Besides, the GFP response, % of DMSO in assay [26] was 104% (inactive); in assay [27], 96.5% (inactive); in [27] (setting [28]), 99.7%; in assay [27] (setting [29]), 88%.
In the case of `CN(/N=C/C=C/c1ccccc1)C1=NS(=O)(=O)c2ccccc21`, the molecule was called inactive in assay [1], in assay [4] and in assay [6]. The molecule further had a fluorescence, percent of control (lower = inhibition) in assay [2] of 40.3%. The same molecule came in with a GTP binding, percent of control in assay [3] of 51.8%. In assay [5], the GTP binding signal, raw median fluorescence (lower = inhibition) (MCF (arbitrary fluorescence units)) worked out at 124.
Turning to `Cc1cc(C)nc(Nc2nc(=O)c3ccccc3s2)n1`, the molecule was called inactive in [1], in assay [4] and in assay [6]. The molecule also returned a fluorescence, percent of control (lower = inhibition) in assay [2] of 50.5%. Besides, the GTP binding, percent of control in assay [3] was determined as 61.9%. In assay [5], this molecule had a GTP binding signal, raw median fluorescence (lower = inhibition) (MCF (arbitrary fluorescence units)) of 205.
For `Cc1cc(C)c(C(=O)Cn2cnc3cc([N+](=O)[O-])ccc3c2=O)cc1C`, the result in assay [1], in [4] and in assay [6] was inactive. In assay [2], the fluorescence, percent of control (lower = inhibition) stood at 34%. In assay [3], this molecule showed a GTP binding, percent of control of 74.6%. The molecule also came in with a GTP binding signal, raw median fluorescence (lower = inhibition) (MCF (arbitrary fluorescence units)) in assay [5] of 161. In addition, the GFP response vs DMSO in assay [23] is 100% (inactive); in [23] (setting [28]), 101%; in [23] (setting [29]) it was 99.8%; in [25], 99.3% (inactive). For the same molecule, the GFP response relative to DMSO in [24] was 89.4% (inactive); in assay [24] (setting [30]), 88.2%; in assay [24] (setting [31]) it was 91.3%. Also, the GFP response, % of DMSO was 102% (inactive) in assay [26], 97.2% (inactive) in assay [27], 97.6% in [27] (setting [28]) and 98.2% in assay [27] (setting [29]).

The term inhibition denotes the drop in the measured response relative to a control, in per cent.
